In assay [1] the target is Bile acid receptor (Homo sapiens) (UniProt Q96RI1). In words: ATG_IR1_CIS: Attagene CIS-FACTORIAL HepG2 Assay for human Nuclear Receptor Subfamily 1 Group H Member 4 (NR1H4), IR1 submotif (AID 2282946; active means hit-call score of the fitted dose curve at least 0.9, where 1 is the maximum; inactive means score below 0.9). To be noted: IR1 reporter transcription, actives raise or lower the signal. In short, it runs like this: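 Readout: reporter transcript levels by RT-PCR with fluorescent capillary electrophoresis, from HepG2 cells transiently transfected with multiplexed cis-regulated reporters and dosed 24 h. Gain- or loss-of-signal fitted versus DMSO negative control.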

The target in assay [2] is Nuclear receptor subfamily 1 group I member 3 (Homo sapiens) (UniProt Q14994). Description: ATG_CAR_TRANS: Attagene TRANS-FACTORIAL HepG2 Assay for human Constitutive Androstane Receptor (CAR) (AID 2282969).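 Further: activators raise reporter mRNA above DMSO so AC50 marks induction.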 To be noted: HepG2 Attagene TRANS-FACTORIAL CAR reporter. In short, it runs like this: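 Steps: transient transfection of HepG2 with multiple GAL4-UAS reporter units; 24 h compound incubation; RNA isolation, RT-PCR, 6-FAM primer extension, HpaI digest; capillary electrophoresis. Gain-of-signal relative to DMSO negative control.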

In assay [3] the target is Hepatocyte nuclear factor 4-alpha (Homo sapiens) (UniProt P41235). In words: ATG_HNF4a_TRANS: Attagene TRANS-FACTORIAL HepG2 Assay for human Hepatocyte Nuclear Factor 4 alpha (HNF4a) (AID 2282982). Conditions: HepG2 HNF4a transactivation reporter, mRNA readout. An outline of the steps:
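Using HepG2 liver cells transfected with GAL4-UAS reporter units, chemical-induced mRNA increases were assessed after 24 hours. Fluorescent RT-PCR fragments were separated by capillary electrophoresis and compared with DMSO negative controls.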

Assay [4] concerns the target Nuclear receptor subfamily 4 group A member 2 (Homo sapiens) (UniProt P43354). Description: ATG_NURR1_TRANS: Attagene TRANS-FACTORIAL HepG2 Assay for human Nuclear Receptor Related Protein 1 (NURR1) (AID 2282985). To be noted: HepG2 Attagene TRANS reporter, mRNA readout. In short, it runs like this:
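Chimeric NR-Gal4 proteins were expressed in human HepG2 cells bearing GAL4-UAS reporter units, and induced reporter mRNA was quantified 24 h post-dosing by RT-PCR and capillary electrophoresis.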

The target in assay [5] is human Peroxisome Proliferator-activated Receptor alpha (PPARa), PPARA (gene 5465) (UniProt Q07869). In words: ATG_PPARa_TRANS: Attagene TRANS-FACTORIAL HepG2 Assay for human Peroxisome Proliferator-activated Receptor alpha (PPARa) (AID 2283001).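 On AC50: potency for gain of reporter signal over DMSO so agonist or activator.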 In short, it runs like this: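 Exposure: 24 h, transiently transfected HepG2 cells. Endpoint: GAL4-UAS reporter mRNA, RT-PCR with capillary electrophoresis fluorescence. Baseline: DMSO; increases fitted.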

The target of assay [6] is human Peroxisome Proliferator-activated Receptor delta (PPARd), PPARD (gene 5467) (UniProt Q03181). In words: ATG_PPARd_TRANS: Attagene TRANS-FACTORIAL HepG2 Assay for human Peroxisome Proliferator-activated Receptor delta (PPARd) (AID 2283002). An outline of the steps: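 Measured quantity: GAL4-UAS reporter transcript induction in HepG2 after 24 h chemical dosing, with NR-Gal4 chimeras supplied by transient transfection. Detection by RT-PCR and capillary electrophoresis; upward fit against DMSO.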

The target in assay [7] is Nuclear receptor subfamily 1 group I member 2 (Homo sapiens) (UniProt O75469). In words: ATG_PXR_TRANS: Attagene TRANS-FACTORIAL HepG2 Assay for human Pregnane X Receptor (PXR) (AID 2283008). An outline of the steps: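 Transient HepG2 transfectants carrying multiplexed reporter transcription units; PXR activity read through a Gal4 chimera. 24 h exposure. RT-PCR/CE fluorescence; upward curve fit referenced to DMSO.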

Assay [8] addresses human Vitamin D Receptor (VDR), VDR (gene 7421) (UniProt P11473). In words: ATG_VDR_TRANS: Attagene TRANS-FACTORIAL HepG2 Assay for human Vitamin D Receptor (VDR) (AID 2283022). In short, it runs like this: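 Steps: transfect HepG2 with GAL4-UAS-driven reporter constructs; dose compounds 24 h; isolate RNA, reverse-transcribe, PCR-amplify with 6-FAM-labelled primer extension and HpaI digestion; quantify fragments by capillary electrophoresis relative to DMSO.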

For assay [9], the target named is Retinoic acid receptor alpha (Homo sapiens) (UniProt P10276). Description: ATG_DR5_RAR_CIS: Attagene CIS-FACTORIAL HepG2 Assay for human Retinoic Acid Receptor Alpha (RARE), DR5 submotif (AID 2282934; active means hit-call score of the fitted dose curve at least 0.9, where 1 is the maximum; inactive means score below 0.9;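 on AC50: reporter responds to endogenous RAR alpha beta and gamma in HepG2 not RARA alone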). Conditions: HepG2 Attagene cis-factorial RARE DR5 reporter, mRNA; actives raise or lower the signal. In short, it runs like this: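 Transfected HepG2 reporter cells are exposed to chemicals for 24 h. Then RNA is extracted and the DR5 element reporter transcript is measured by RT-PCR and capillary electrophoresis, with bidirectional curve fitting relative to DMSO.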

Assay [10] deals with Oxysterols receptor LXR-beta (Homo sapiens) (UniProt P55055). Description: ATG_LXRb_TRANS: Attagene TRANS-FACTORIAL HepG2 Assay for human Liver X Receptor beta (LXRb) (AID 2282981). To be noted: HepG2 Attagene TRANS GAL4-LXRb reporter, mRNA. In short, it runs like this:
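Liver-derived HepG2 cells transfected with Gal4-responsive reporters were dosed for 24 h. Activation was scored as rise in reporter mRNA, by RT-PCR and capillary electrophoresis, above DMSO baseline.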

Assay [11] is described as follows: TOX21_p53_BLA_p2_viability: Viability Assessment in the Tox21 HCT-116 p53 Agonism Beta-lactamase Assay, Phase 2 (AID 2283591).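 Further: compound exposure lasted 16 h at 37 °C; actives lower the ATP signal meaning cytotoxicity.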 An outline of the steps: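 HCT-116 p53-bla cells (4000/well) rested 5 h at 37C, then received compounds in DMSO (217-fold dilution) for 16 h at 37C, 5% CO2. After the CCF4 read, CellTiter-Glo was added; ATP luminescence was read after 30 min at room temperature.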

Assay [12] is described as follows: TOX21_p53_BLA_p3_viability: Viability Assessment in the Tox21 HCT-116 p53 Agonism Beta-lactamase Assay, Phase 3 (AID 2283593).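 Further: cells exposed to compound for 16 h before reading.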 In short, it runs like this: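 HCT-116 cells (4000/well) rested 5 h at 37C, then got DMSO compounds by pin tool (217-fold dilution) for 16 h at 37C, 5% CO2. After the bla read, CellTiter-Glo was added and luminescence read at 30 min, room temperature.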

Assay [13] has as its target Cellular tumor antigen p53 (Homo sapiens) (UniProt P04637). In words: TOX21_p53_BLA_p3_ratio: Tox21 HCT-116 p53 Agonism Beta-lactamase Assay, Ratio, Phase 3 (AID 2283596). In short, it runs like this:
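Cells were seeded at 4000/well, rested 5 h at 37C, then dosed with DMSO compound solutions (217-fold dilution) for 16 h. CCF4-AM substrate was loaded for 2 h at room temperature, and the 460/530 nm emission ratio was fitted for gain of signal versus DMSO.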

Assay [14] in a line: TOX21_p53_BLA_p4_viability: Viability Assessment in the Tox21 HCT-116 p53 Agonism Beta-lactamase Assay, Phase 4 (AID 2283597).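 Further: hits lower the luminescence signal meaning cytotoxicity.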 An outline of the steps: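 Readout: ATP luminescence (CellTiter-Glo), measured 30 min after reagent addition at RT. The reagent followed a 2 h CCF4-AM incubation, and the cells had been exposed to compound for 16 h at 37C.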
Assay [15] has as its target Oxysterols receptor LXR-alpha (Homo sapiens) (UniProt Q13133). In words: ATG_LXRa_TRANS: Attagene TRANS-FACTORIAL HepG2 Assay for human Liver X Receptor alpha (LXRa) (AID 2282980). Conditions: HepG2 Attagene TRANS reporter, LXRa transactivation. An outline of the steps: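 Transfect HepG2 with GAL4-UAS multiplex reporter constructs (TRANS format, chimeric receptor-GAL4); treat 24 h; extract RNA, reverse-transcribe, PCR-amplify, FAM-label, HpaI-digest; resolve fragments by capillary electrophoresis. Upward response vs DMSO.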

In assay [16] the target is human RAR-related Orphan Receptor beta (RORb), RORB (gene 6096) (UniProt Q92753). Description: ATG_RORb_TRANS: Attagene TRANS-FACTORIAL HepG2 Assay for human RAR-related Orphan Receptor beta (RORb) (AID 2283010). An outline of the steps: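 Multiplexed transcription-factor reporter assay: HepG2 cells transiently carrying NR-Gal4/GAL4-UAS constructs, 24 h treatment, mRNA quantified by RT-PCR plus capillary electrophoresis fluorescence; activity scored as induction over DMSO.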

For assay [17], the target named is human RAR-related Orphan Receptor gamma (RORg), RORC (gene 6097) (UniProt P51449). Description: ATG_RORg_TRANS: Attagene TRANS-FACTORIAL HepG2 Assay for human RAR-related Orphan Receptor gamma (RORg) (AID 2283011). In short, it runs like this:
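First, HepG2 liver cells were transfected with GAL4-UAS-driven reporter constructs and the RORg-Gal4 fusion. Next, they were treated with chemical for 24 h. Finally, reporter mRNA was quantified by RT-PCR and capillary electrophoresis, with upward activity fitted against DMSO.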

Assay [18] is described as follows: ATG_GAL4_TRANS: Attagene TRANS-FACTORIAL HepG2 Assay for GAL4 (Internal Marker) (AID 2282976). To be noted: HepG2 Attagene TRANS GAL4 internal marker reporter. In short, it runs like this:
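First, HepG2 cells were transfected with reporter units under GAL4-UAS control. Next, they were treated with chemical for 24 h. Finally, RNA was reverse-transcribed, PCR-amplified, FAM-labelled and resolved by capillary electrophoresis, with induction scored against DMSO.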

A short description of assay [19]: CCTE_Harrill_HTTr_Viability_MCF7: CCTE's 6-hour Cell Viability Assessment for the High-Throughput Transcriptomics (HTTr) Platform, in MCF-7 cells cultured in DMEM + 10% fetal bovine serum, Harrill Lab (AID 2284010; active means hit-call score of the fitted dose curve at least 0.9, where 1 is the maximum; inactive means score below 0.9). An outline of the steps: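 Eight-point concentration series, six-hour exposure. Propidium iodide exclusion imaged to assess membrane integrity as a cytotoxicity readout; bidirectional fitting was done with DMSO as negative control and activity baseline.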

Assay [20] in a line: ATG_XTT_Cytotoxicity: Cytotoxicity Assessment in the Attagene TRANS-FACTORIAL HepG2 Assay (AID 2283584). In short, it runs like this: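 Cells: human HepG2, transiently transfected with MRTU reporter constructs. Exposure 24 h. Readout: XTT, cell number. Baseline/neg ctrl DMSO; loss-of-signal scored.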

Records with an inconclusive call do not appear. The source made the active and inactive calls. How the source made its calls, unless noted: active means hit-call score of the fitted dose curve at least 0.9, where 1 is the maximum; inconclusive means response in the unintended direction; inactive means score below 0.9.

Retinoic acid receptor alpha (Homo sapiens), sequence (P10276 whole entry, looked up): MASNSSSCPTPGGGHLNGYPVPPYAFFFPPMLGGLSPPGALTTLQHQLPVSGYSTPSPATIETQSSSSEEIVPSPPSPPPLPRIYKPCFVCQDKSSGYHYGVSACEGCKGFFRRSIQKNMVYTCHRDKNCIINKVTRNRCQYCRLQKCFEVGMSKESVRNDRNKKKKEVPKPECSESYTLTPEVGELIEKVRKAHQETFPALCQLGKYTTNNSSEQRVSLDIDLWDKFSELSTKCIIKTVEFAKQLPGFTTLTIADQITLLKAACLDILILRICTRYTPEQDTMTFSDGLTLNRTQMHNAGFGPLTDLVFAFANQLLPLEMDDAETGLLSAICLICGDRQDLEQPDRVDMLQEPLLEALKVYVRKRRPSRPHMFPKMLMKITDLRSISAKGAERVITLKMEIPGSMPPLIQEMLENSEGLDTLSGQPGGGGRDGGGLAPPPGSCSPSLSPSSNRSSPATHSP
Oxysterols receptor LXR-alpha (Homo sapiens), sequence (Q13133 whole entry, looked up, the tested form may be a part): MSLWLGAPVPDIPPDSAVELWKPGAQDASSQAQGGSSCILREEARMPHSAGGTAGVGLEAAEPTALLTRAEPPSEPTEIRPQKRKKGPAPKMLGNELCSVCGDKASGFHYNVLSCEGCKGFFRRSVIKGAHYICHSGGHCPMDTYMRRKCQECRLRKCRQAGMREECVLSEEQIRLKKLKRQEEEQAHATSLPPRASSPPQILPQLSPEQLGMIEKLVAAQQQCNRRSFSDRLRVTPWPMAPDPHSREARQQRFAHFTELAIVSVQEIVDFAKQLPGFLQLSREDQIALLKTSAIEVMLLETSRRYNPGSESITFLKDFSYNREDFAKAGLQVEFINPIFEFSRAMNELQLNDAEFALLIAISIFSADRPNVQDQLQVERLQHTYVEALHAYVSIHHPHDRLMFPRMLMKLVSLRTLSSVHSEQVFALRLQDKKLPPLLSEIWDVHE
Nuclear receptor subfamily 1 group I member 2 (Homo sapiens), sequence (O75469 whole entry, looked up, the tested form may be a part): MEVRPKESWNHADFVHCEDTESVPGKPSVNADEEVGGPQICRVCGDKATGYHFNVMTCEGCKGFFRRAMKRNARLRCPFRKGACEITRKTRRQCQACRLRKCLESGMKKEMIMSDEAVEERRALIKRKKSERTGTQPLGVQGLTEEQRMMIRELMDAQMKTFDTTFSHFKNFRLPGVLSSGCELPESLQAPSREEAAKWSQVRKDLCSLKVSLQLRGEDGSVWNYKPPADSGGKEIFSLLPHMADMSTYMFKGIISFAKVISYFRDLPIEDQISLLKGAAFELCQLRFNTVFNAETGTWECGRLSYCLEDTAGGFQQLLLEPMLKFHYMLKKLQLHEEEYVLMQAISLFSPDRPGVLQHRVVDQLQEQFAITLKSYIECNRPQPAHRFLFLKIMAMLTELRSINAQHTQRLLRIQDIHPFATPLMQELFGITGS
Nuclear receptor subfamily 1 group I member 3 (Homo sapiens), sequence (Q14994 whole entry, looked up, the tested form may be a part): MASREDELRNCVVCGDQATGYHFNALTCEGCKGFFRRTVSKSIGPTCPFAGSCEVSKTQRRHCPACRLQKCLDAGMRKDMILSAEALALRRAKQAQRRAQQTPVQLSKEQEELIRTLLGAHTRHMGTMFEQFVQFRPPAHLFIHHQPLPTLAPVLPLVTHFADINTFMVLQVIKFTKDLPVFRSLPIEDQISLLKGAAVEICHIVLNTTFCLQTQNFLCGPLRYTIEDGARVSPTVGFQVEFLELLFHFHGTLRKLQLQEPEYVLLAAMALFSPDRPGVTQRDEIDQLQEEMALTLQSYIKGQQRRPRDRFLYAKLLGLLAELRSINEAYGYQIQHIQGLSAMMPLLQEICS
human RAR-related Orphan Receptor gamma (RORg), RORC (gene 6097), sequence (P51449 whole entry, looked up, the tested form may be a part): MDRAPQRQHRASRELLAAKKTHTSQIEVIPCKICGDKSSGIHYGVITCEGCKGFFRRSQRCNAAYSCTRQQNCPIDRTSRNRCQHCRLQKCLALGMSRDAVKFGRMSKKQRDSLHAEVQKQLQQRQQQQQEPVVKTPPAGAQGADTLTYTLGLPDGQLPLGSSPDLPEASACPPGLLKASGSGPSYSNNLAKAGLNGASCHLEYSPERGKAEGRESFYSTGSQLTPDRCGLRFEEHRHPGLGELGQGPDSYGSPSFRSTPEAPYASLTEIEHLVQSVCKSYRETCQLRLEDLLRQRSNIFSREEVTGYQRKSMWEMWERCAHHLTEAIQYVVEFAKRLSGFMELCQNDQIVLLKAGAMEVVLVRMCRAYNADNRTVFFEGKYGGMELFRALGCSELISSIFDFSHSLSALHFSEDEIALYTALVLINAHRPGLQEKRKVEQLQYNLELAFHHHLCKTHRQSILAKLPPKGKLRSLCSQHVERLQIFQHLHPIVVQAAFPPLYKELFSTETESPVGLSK
human Vitamin D Receptor (VDR), VDR (gene 7421), sequence (P11473 whole entry, looked up, the tested form may be a part): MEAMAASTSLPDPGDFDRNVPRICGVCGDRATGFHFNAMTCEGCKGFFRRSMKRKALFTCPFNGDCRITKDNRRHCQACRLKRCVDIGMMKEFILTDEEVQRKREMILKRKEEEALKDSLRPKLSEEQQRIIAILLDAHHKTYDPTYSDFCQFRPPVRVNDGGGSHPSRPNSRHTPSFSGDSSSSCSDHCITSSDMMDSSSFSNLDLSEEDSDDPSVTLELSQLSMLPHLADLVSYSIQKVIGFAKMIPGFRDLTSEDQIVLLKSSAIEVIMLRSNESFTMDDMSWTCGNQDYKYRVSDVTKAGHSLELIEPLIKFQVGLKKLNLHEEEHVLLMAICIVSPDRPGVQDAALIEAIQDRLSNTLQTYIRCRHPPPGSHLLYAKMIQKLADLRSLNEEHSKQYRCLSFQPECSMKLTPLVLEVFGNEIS
Cellular tumor antigen p53 (Homo sapiens), sequence (P04637 whole entry, looked up): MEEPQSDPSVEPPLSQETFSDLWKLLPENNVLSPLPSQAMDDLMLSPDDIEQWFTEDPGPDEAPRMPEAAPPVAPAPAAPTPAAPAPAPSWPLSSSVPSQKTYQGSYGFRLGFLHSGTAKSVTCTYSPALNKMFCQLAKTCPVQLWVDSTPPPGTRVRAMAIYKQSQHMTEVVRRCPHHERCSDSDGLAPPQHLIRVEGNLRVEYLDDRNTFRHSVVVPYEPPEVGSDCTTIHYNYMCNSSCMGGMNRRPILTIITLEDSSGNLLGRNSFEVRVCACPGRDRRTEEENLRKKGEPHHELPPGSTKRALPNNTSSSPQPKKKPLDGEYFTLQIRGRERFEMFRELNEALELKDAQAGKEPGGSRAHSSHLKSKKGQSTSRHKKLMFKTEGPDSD
Bile acid receptor (Homo sapiens), sequence (Q96RI1 whole entry, looked up): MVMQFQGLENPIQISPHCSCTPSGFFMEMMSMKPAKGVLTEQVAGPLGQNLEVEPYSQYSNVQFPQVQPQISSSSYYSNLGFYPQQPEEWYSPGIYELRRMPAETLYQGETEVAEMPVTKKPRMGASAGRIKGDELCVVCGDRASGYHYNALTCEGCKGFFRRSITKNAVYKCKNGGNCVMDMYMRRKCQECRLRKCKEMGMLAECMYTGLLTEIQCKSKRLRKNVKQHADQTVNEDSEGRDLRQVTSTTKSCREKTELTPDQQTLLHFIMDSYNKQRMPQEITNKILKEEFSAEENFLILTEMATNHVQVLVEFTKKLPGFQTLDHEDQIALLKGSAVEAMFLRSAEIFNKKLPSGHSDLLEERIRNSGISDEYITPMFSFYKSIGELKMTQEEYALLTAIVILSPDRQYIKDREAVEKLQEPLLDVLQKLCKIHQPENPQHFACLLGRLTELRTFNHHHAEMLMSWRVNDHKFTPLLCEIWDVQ
human Peroxisome Proliferator-activated Receptor delta (PPARd), PPARD (gene 5467), sequence (Q03181 whole entry, looked up, the tested form may be a part): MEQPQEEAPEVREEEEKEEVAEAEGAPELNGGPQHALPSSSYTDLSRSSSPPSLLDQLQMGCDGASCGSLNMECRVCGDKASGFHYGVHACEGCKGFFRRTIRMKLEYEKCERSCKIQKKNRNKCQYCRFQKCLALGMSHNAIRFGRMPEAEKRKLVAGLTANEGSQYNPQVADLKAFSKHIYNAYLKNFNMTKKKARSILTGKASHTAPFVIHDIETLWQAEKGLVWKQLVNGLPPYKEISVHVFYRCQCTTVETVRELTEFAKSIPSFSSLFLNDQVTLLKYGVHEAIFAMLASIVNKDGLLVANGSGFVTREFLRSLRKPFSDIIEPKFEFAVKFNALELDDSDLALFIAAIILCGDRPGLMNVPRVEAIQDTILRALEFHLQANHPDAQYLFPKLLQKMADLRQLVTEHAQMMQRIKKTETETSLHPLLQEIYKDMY
Oxysterols receptor LXR-beta (Homo sapiens), sequence (P55055 whole entry, looked up, the tested form may be a part): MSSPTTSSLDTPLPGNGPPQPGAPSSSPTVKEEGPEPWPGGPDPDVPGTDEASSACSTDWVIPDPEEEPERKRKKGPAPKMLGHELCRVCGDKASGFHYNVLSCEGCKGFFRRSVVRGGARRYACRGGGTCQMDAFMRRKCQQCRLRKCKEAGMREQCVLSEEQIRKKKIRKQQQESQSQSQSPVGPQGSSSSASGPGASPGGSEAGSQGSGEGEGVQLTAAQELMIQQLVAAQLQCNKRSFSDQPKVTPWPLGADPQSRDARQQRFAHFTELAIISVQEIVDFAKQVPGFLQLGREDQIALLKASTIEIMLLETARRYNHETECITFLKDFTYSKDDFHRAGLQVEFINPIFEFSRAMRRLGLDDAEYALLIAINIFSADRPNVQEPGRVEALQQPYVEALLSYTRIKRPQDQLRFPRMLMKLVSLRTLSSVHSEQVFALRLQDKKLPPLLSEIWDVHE
human Peroxisome Proliferator-activated Receptor alpha (PPARa), PPARA (gene 5465), sequence (Q07869 whole entry, looked up, the tested form may be a part): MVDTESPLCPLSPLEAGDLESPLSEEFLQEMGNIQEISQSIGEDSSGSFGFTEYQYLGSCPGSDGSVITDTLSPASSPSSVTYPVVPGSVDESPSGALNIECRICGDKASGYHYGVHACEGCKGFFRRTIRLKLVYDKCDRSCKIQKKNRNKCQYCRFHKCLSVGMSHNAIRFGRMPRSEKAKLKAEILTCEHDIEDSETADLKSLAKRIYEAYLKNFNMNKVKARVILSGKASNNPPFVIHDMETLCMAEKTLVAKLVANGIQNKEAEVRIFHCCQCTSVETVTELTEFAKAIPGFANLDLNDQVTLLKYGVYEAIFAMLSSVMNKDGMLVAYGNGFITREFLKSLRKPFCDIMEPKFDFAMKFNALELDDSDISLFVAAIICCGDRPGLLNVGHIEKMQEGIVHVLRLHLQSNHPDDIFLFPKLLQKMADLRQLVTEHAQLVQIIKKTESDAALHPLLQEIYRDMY

Broadly, the AC50 is the concentration giving half of the maximal activity seen. Turning to `SCc1ccco1`, the result in [1], in assay [2], in assay [3], in assay [4], in [6] and in assay [7] was inactive. For the same compound, the compound was classed as inactive in [8]. Also, the half-maximal activity concentration (AC50) in assay [5] was 33 µM (active).

Regarding `CC1CCCC1.[C-]#[O+].[C-]#[O+].[C-]#[O+].[Mn]`, the call in [9], in assay [2], in [10], in [5], in assay [8] and in assay [11] was inactive. Further, the compound was classed as inactive in assay [12], in assay [13] and in [14].

With `[CH3][Sn]([CH3])([Cl])[Cl]`, the call in [9], in assay [2], in [15], in [10], in assay [3] and in [4] was inactive. The call in assay [6], in [16], in assay [17] and in assay [8] was inactive.

Take `CC(C)[C@@H](C(=O)O[C@@H](C#N)c1cccc(Oc2ccccc2)c1)c1ccc(Cl)cc1`: the compound was classed as inactive in assay [2], in [18], in assay [4], in [6], in assay [11] and in [13]. The result in assay [14] and in assay [19] was inactive. Also, the half-maximal activity concentration (AC50) in [7] is 0.752 µM (active).

Take `CCOC(=O)NC(=S)Nc1ccccc1NC(=S)NC(=O)OCC`: the compound was classed as inactive in assay [9], in [4], in assay [5], in assay [6], in assay [16] and in assay [8]. The compound was classed as inactive in assay [12], in assay [14] and in assay [19]. The AC50 in assay [7] is 0.77 µM (active); in [13] it was 85.4 µM (active).

As to `C=CC(=O)OCC(CC)CCCC` (configuration not stated), the concentration at half-maximal activity (AC50) in [9] was 19.8 µM (active). The result in assay [18], in assay [10], in [4], in assay [5], in assay [6] and in assay [7] was inactive. Also, the compound was called inactive in assay [17], in [8], in [20], in assay [11], in assay [12] and in assay [13]. For the same compound, the compound was called inactive in assay [14] and in assay [19].

In the case of `O=C(O)COc1ccccc1`, the outcome in assay [10], in assay [5], in assay [7], in assay [11], in assay [12] and in [13] was inactive. Besides, the outcome in [14] was inactive.

Regarding `O=P(O)(Oc1ccccc1)Oc1ccccc1`, the call in assay [1], in assay [2], in assay [18], in assay [15], in assay [10] and in assay [4] was inactive. Also, the result in assay [5], in assay [8], in [20], in assay [11] and in assay [13] was inactive.

Regarding `c1ccc(P(c2ccccc2)c2ccccc2)cc1`, the call in [2], in assay [6], in assay [11], in [12] and in assay [14] was inactive. The half-maximal activity concentration (AC50) in assay [7] was 6.89 µM (active).

Turning to `CC(C)CCCCCCCOC(=O)c1ccccc1C(=O)OCCCCCCCC(C)C`, the result in assay [1], in [18], in assay [7], in assay [16], in assay [17] and in assay [20] was inactive. Besides, the outcome in assay [19] was inactive.

As for `CCCC=NO`, the outcome in assay [1], in [2], in assay [18], in assay [15], in assay [10] and in assay [5] was inactive. Moreover, the call in assay [7], in assay [16], in assay [17], in [20], in assay [11] and in assay [12] was inactive. Moreover, the outcome in assay [13] and in [14] was inactive.

On to `C[C@]12CCC(=O)C(O)=C1CC[C@@H]1[C@@H]2CC[C@]2(C)C(=O)CC[C@@H]12`, for which the result in [18], in assay [15], in assay [10], in [7], in [8] and in [20] was inactive. The compound was classed as inactive in assay [11], in [12], in [14] and in assay [19].
